# Sampled rows, rich in hits. Any-hit rate of the full collection: about 2.3%.
# A549 viability: Nrf2 qHTS screen for inhibitors: counterscreen for cytotoxicity; A549 ARE-Fluc cells, CellTiter-Fluor viability, 18-24 h; Potency, µM (titrated, usually from 46 µM), for the others: top-dose activity change, negative = cytotoxicity, usual class: inhibitors; 390,000 compounds, 0.16% hits; AID 504648, 2011; further: potency means the concentration at half of the fitted maximal effect; on the % scale 0 is the no-effect control and ±100 the full control effect
#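 A549 ARE_Fluc cells in 5% FBS OPTI-MEM were exposed to compounds in concentration-response for 18-24 h at 37 deg C. Viability was read by CellTiter-Fluor fluorescence (Ex 405/Em 525) after 30 min, before the luciferase read.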
# Nrf2 block: Nrf2 qHTS screen for inhibitors; AID 504444, 2011; 360,000 compounds, 2.1% hits; A549 ARE-Fluc reporter, luciferase luminescence, 18-24 h; Potency, µM (top dose mostly 46 µM), for inactives: at the top dose activity change, negative = inhibition, usual class: inhibitors; further: potency means the concentration at half of the fitted maximal effect; on the % scale 0 is the no-effect control and ±100 the full control effect; nearly all actives have a fitted effect of over 60% in size
#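 Reporter: ARE-Fluc in A549. Exposure: 18-24 h, 37 °C, 5% CO2, 5% FBS OPTI-MEM. Readouts: fluorescent cytotoxicity (CellTiter-Fluor), then luminescent Nrf2 signal after BugLite.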
# Giardia killer: Small Molecules that selectively kill Giardia lamblia: qHTS; Giardia lamblia trophozoite viability; activity change, % at 7.66 µM, hits read low; 340,000 compounds, 0.15% hits; AID 540267, 2011; in the data active means activity change below about -80%; inconclusive means between about -30% and that limit;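 further: parasites exposed to compound for two days anaerobically before the ATP read; on the % scale 0 is the no-effect control and ±100 the full control effect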
#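 Media and compound were dispensed first, then trophozoites at 100 cells/well; plates sat 48 hrs at 37 deg C without oxygen before ATP luminescence reagent was added and read after 15-30 min at room temperature.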
# Anesthetic bind: qHTS Assay for Identification of Novel General Anesthetics. Ferritin light chain (Equus caballus), P02791. apoferritin/1-aminoanthracene competitive binding, fluorescence. Potency, µM (doses to about 77.5 µM), for inactives: at the top dose activity change, negative = displacement, hits mostly inhibitors. 350,000 compounds, 0.074% hits. AID 485281, 2010; further: potency means the concentration at half of the fitted maximal effect; on the % scale 0 is the no-effect control and ±100 the full control effect; nearly all actives have a fitted effect of over 20% in size
# Target sequence (P02791 2-175 limits assumed): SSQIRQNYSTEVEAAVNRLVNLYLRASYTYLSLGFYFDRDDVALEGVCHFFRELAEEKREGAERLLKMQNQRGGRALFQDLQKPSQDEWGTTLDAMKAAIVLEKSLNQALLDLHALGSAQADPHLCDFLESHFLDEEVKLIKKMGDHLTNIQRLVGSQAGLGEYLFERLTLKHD
#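 Probe: 1-aminoanthracene (50% saturated, PBS). Protein: horse-spleen apoferritin, 10 uM. Incubation: 10 min, room temperature. Detection: 380 nm excitation, 535 nm emission. Analysis: normalized response, four-parameter Hill.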
# mIDH1 inhibitor: qHTS for Inhibitors of mutant isocitrate dehydrogenase 1 (IDH1): qHTS | Isocitrate dehydrogenase [NADP] cytoplasmic (Homo sapiens), O75874 | IDH1-R132H enzyme, NADPH consumption, diaphorase/resazurin fluorescence | Potency, µM (top dose mostly 76.6 µM), without a hit: at the highest dose activity change, negative = inhibition, actives largely listed as inhibitors | 390,000 compounds, 0.093% hits; further: potency means the concentration at half of the fitted maximal effect; on the % scale 0 is the no-effect control and ±100 the full control effect; nearly all actives have a fitted effect of over 65% in size
#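 IDH1-R132H (0.5 ug/mL dispensed) in pH 7.5 Tris buffer was preincubated 30 min with compound, then given a substrate mix of 0.016 mM NADPH and 2 mM alpha-KG for 80 min at room temperature; remaining NADPH was read by diaphorase/resazurin fluorescence.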
# Nrf2 ARE act: qHTS of Nrf2 Activators; AID 624171, 2012; 410,000 compounds, 0.31% hits; AREc32 ARE-luciferase reporter (MCF7-derived line), luminescence, 24 h; Potency, µM (top dose mostly 46.1 µM), inactives show at the top dose activation, hits mostly activators; further: potency means the concentration at half of the fitted maximal effect; % of control where 0% means no effect; nearly all actives have a fitted effect of over 65% in size
#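 Quantitative high-throughput format: AREc32 reporter cells, 1000 per well, received compound by pin transfer and were incubated 24 hr at 37 deg C, 5% CO2, before Steady-Glo luminescence detection.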
# The depositor's hits bear a star; ? = inconclusive; . = not tested or not shown. Unless noted, the call rests on the fitted dose curve; in most records, active means well fitted curve in the direction sought with a large enough effect; inconclusive means small, poorly fitted or top-dose-only effect, or another doubt; inactive means no such curve, though single readings can be large; an effect the other way counts as inactive or inconclusive.
SMILES,A549 viability,Nrf2 block,Giardia killer,Anesthetic bind,mIDH1 inhibitor,Nrf2 ARE act
Cc1ccc(S(=O)(=O)CC(CN2CCOCC2)N2CCOCC2)cc1 (stereo unspecified),-2%,21%,-3,-1%,-8%,-1%
Cc1ccc(OCC(=O)N2CCC(Cc3ccccc3)CC2)c([N+](=O)[O-])n1,1%,-11%,?,.,2%,0%
COc1ccc(CCNC(=O)Cn2c(=O)nc(-c3ccccc3)c3cc(Cl)ccc32)cc1OC,?,.,.,38%,-10%,0%
CCc1ccc(-c2cc(C(F)(F)F)n3nc(C(=O)Nc4cnn(Cc5ccc(C)cc5)c4)cc3n2)s1,26µM*,8.2µM*,2,6%,2%,0%
Cc1nc2ccccc2n1CCOc1ccccc1,-3%,15µM*,9,-10%,1%,0%
CC(=O)N1c2ccc(S(=O)(=O)N3CCC(C(=O)Nc4cccc(Cl)c4)CC3)cc2CC1C (stereo unspecified),-12%,2.1µM*,6,7%,5%,-1%
COc1ccc(-c2cc(C(=O)Nc3cccc(C(C)=O)c3)no2)cc1OC,-4%,-2%,.,2%,8%,1%
Cc1c(CC(=O)NCCCCCC(=O)O)c(=O)oc2cc3c(cc12)CCC(C)(C)O3,3%,10µM*,9,3%,-6%,-1%
Cc1ccc(Oc2ccc(NC(=O)Cn3ccsc3=N)cc2)cc1,?,-12%,11,13µM*,-3%,4%
Cc1ccc(NC(=O)O/N=C/c2c(C)nn(C(C)(C)C)c2C)cc1Cl,1%,0.33µM*,-20,-3%,7%,-3%
CCOc1ccc(-c2noc(CSc3nnc(-c4ccccc4)n3-c3ccccc3)n2)cc1,-10%,?,.,-2%,-1%,-1%
O=C(N/N=C/c1cccnc1)c1cccc(NC(=O)c2ccc(Cl)cc2)c1,0%,18µM*,-14,4%,1%,-1%
Cc1cccc(-n2c(SCC(=O)c3ccccc3)nnc2-c2ccc(Br)cc2)c1,?,.,.,?,10%,0%
Cc1nc(-c2ccccc2)cc(N2CCCC2)n1,-4%,8%,22,2%,3%,?
Cc1ccc(CNC(=O)c2cc3sc(Cl)cc3n2C)cc1,-3%,?,.,1%,.,1%
COc1ccc(/C=C2\SC(c3ccc(C)cc3)=NC2=O)cc1OC,-2%,16µM*,12,2%,0%,0%
CCc1ccc2oc(-c3cc(NC(=O)c4cc(OC)c(OC)c(OC)c4)ccc3O)nc2c1,-6%,4%,.,13%,-9%,4%
C1=C(CCNc2ncnc3c2[nH]c2ccccc23)CCCC1,-3%,5.2µM*,2,-4%,-1%,0%
N#C/C(=C\c1ccccc1[N+](=O)[O-])c1nc(C2CC2)cs1,-4%,?,-16,-15%,8%,10µM*
Cc1cccc(NC(=O)c2cccc(S(=O)(=O)N(C)c3ccccc3)c2)n1,?,15µM*,13,.,9%,10%
COc1ccc(CN(C)C(=O)CCC(=O)N2CCN(S(=O)(=O)c3ccc(Cl)cc3)CC2)c(OC)c1,-14%,12µM*,11,.,-8%,-1%
O=S(=O)(c1ccc(Cl)cc1)c1nnn2c1nc(N1CCCCC1)c1sccc12,-1%,3%,.,-12%,54%,0%
CC(=O)c1cccc(NC(=O)c2noc3c2CC(C)CC3)c1 (stereo unspecified),8%,.,.,1%,-2%,6%
Cc1c(C#N)c(NC(=O)CCl)n(Cc2ccc(F)cc2)c1C,-25%,18µM*,-9,-7%,1%,?

# Screening data deposited in PubChem BioAssay by National Center for Advancing Translational Sciences (NCATS).
